High-throughput results as filed in PubChem BioAssay.
HCV inh: qHTS Assay for Inhibitors of Hepatitis C Virus (HCV); Huh7.5.1 HCVcc-Cre infection, luciferase reporter, 44 h; Potency, µM (highest dose often 41.8 µM), most hits filed as inhibitors; 3.4% of 340,000 active; AID 651820, 2012
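Antiviral activity was scored by luciferase reporter output from cells infected with HCVcc-Cre (~0.5 moi) in presence of compound, 44 h infection period, cells seeded 1,000/well 4 h prior.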
Pf growth 96h: Primary qHTS for delayed death inhibitors of the malarial parasite plastid, 96 hour incubation. P. falciparum luciferase reporter growth, 96 h. Potency, µM (series often up to 28.7 µM), hits mostly inhibitors. 6.9% of 320,000 active. AID 504834, 2011
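Erythrocytes infected with luciferase-expressing P. falciparum were dispensed at 2% hematocrit and 0.05% parasitemia (final), then incubated with compounds 96 hours at 37 C in 5% CO2. Luminescence after detection reagent addition reported growth.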
Shiga inhibitor: A qHTS for Small Molecule Inhibitors of Shiga Toxin | Vero cells, Shiga toxin protein synthesis inhibition reporter | inhibition, % at 38.7 µM | 9.2% of 290,000 active; in the data active = inhibition mostly above about 28%, no sharp cut-off; inactive = mostly below about 43%
Pf growth 48h: Primary qHTS for delayed death inhibitors of the malarial parasite plastid, 48 hour incubation | P. falciparum luciferase growth in erythrocytes, 48 h | Potency, µM (top dose mostly 28.7 µM), usual class: inhibitors | 5.9% of 310,000 active | AID 504832, 2011
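Growth was read as firefly luciferase luminescence after a 48 h, 37 C, 5% CO2 exposure of compounds to reporter-bearing P. falciparum cultures (0.1% parasitemia, 2% hematocrit final) in Albumax-supplemented RPMI 1640.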
AMA1 RON2 block: qHTS for Inhibitors of AMA1-RON; Towards Development of Antimalarial Drug Lead: Primary Screen. 0.2% of 360,000 active. Potency, µM (doses to about 58.2 µM), hits mostly inhibitors. AID 720542, 2013. Plasmodium falciparum AMA1 (3D7) - RON2 peptide interaction. AlphaScreen AMA1-biotinylated RON2 peptide binding; note: nearly all actives have a fitted effect of over 45% in size
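AMA1 (3D7) with his tag at 25 nM final met compounds first, then biotinylated RON2 peptide at 25 nM; detection used donor plus acceptor beads, 10 µg/mL apiece, read by AlphaScreen after 30 min at room temperature.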
CHX counter: Cycloheximide Counterscreen for Small Molecule Inhibitors of Shiga Toxin; 12% of 300,000 active; AID 2314, 2010; max response, %; cell reporter, cycloheximide protein synthesis inhibition counterscreen; in the data active = max response mostly above about 13%, no sharp cut-off; inactive = mostly below about 14%; note: read at 38.3 µM for the half of the compounds with a filed dose
Hits are given with their value; . = inactive; ? = inconclusive; / = no result shown; + = active, no number; [ ] = another dose, or the depositor's remark. Hits are enriched below; roughly 21% of the tested compounds scored in any of these assays. Unless noted, calls come from the whole dose curve; as a rule, active = well fitted curve in the direction sought with a large enough effect; inconclusive = small, poorly fitted or top-dose-only effect, or another doubt; inactive = no such curve, though single readings can be large; an effect the other way counts as inactive or inconclusive.

SMILES | HCV inh | Pf growth 96h | Shiga inhibitor | Pf growth 48h | AMA1 RON2 block | CHX counter
CCN1C(=O)/C(=C2/Sc3ccc(OC)cc3N2C)SC1=Nc1ccc(OC)cc1 | . | 9.28µM | . | . | . | .
O=C(NCCS(=O)(=O)N1CCCCC1)c1ccc2c(c1)OCO2 | . | . | / | . | . | /
C=CCn1c(NCc2ccc(N(C)C)cc2)nc2ccccc21 | . | . | + | . | ? | 32.9
O=C(/C=C/c1ccccc1)OCc1ccccc1 | / | . | / | . | / | /
CCc1ccccc1NC(=O)CN1C(=O)C2CCCN2c2ncc(Cl)cc21 (centres undefined) | ? | . | . | ? | . | .
COCCNC(=O)c1cn(C)c(=O)c2cc(OC)c(OC)cc12 | . | 8.3µM | . | . | . | .
CC(=O)Nc1ccc(Nc2cc(C)nc3c(-c4ccccc4)cnn23)cc1 | ? | . | 70.8 | . | .[2.32 µM] | 33.7
N#Cc1c(N)nc(Sc2ccc(Cl)cc2)c(C#N)c1-c1ccccc1Cl | 11µM | 7.4µM | . | ? | . | .
[O-]/C(=C(\C(=S)Nc1ccccc1F)[n+]1ccccc1)c1ccc(-c2ccccc2)cc1 | . | . | . | . | . | 18
Cc1nnc(SCC(=O)N(CCC#N)c2ccc3c(c2)OCCO3)s1 | . | ? | / | . | . | /
O=C(Nc1ccc([N+](=O)[O-])cc1)Nc1cnccn1 | . | ? | . | ? | . | .
O=C(NCC(=O)N(CCc1ccccc1)C(C(=O)NC1CCCCC1)c1ccncc1)c1ccco1 (centres undefined) | . | . | . | ? | . | .
COc1ccc(CNc2ncnc3ccc(-c4c(C)noc4C)cc23)cc1 | / | / | . | / | / | .
O=C(CCNC(=O)c1ccc(Br)cc1)NCCCN1CCCC1=O | . | . | / | . | . | /
Cc1ccc(Oc2ncccc2N)c2c1CCC2 | . | . | . | . | . | .
O=C(CNC(=S)NC(=O)c1cccs1)c1ccccc1 | . | . | 89.6 | . | . | 66.3
CCOc1ncccc1C(=O)Nc1ccc2nc(C)sc2c1 | ? | . | 50 | . | . | 14
Cc1nn(-c2ccccc2)c2[nH]c(=O)c(CNc3ccc(N4CCOCC4)cc3)cc12 | . | . | . | ? | . | .
N#Cc1cn(CCOc2ccc(F)cc2)c2ccccc12 | ? | . | . | 10µM | . | .
CCOC(=O)c1c(C)[nH]c(C(=O)COC(=O)CNC(=O)C2CCCCC2)c1C | . | . | 146 | . | . | 34
C/C(=N\NC(=S)NCCc1ccccc1)c1ccc(C)cc1 | . | . | . | . | . | .
Brc1ccc(/C=C/C=N/Nc2nc3ccccc3s2)cc1 | / | . | 49.1 | . | . | .
CCC(=O)N1CCN(c2ccccc2NC(=O)Cc2ccccc2)CC1 | ? | . | . | 10.4µM | . | .
CC(C)C(=O)NC(c1ccc([N+](=O)[O-])cc1)c1c(O)ccc2ccccc12 (centres undefined) | . | 2.62µM | . | 1.85µM | . | .
CCOc1ccc(CCNC(=O)c2cc3sccc3n2CC)cc1OCC | 7.9µM | . | . | ? | . | .
c1ccc(-c2cc3c(N4CCOCC4)ncnc3s2)cc1 | 10µM | . | . | . | . | .
O=C(CCc1nnc(CCCc2ccccc2)o1)NCCc1ccco1 | . | 9.3µM | 74 | . | . | 43
Cc1ccc(NC(=S)/N=C(\N)Nc2nc(C)c3cc(C)ccc3n2)c(C)c1 | 2.82µM | ? | . | ? | . | .
O=C(CN1CCCC1)N1c2ccccc2Sc2ccc(C(F)(F)F)cc21 | ? | . | . | ? | . | .
Cc1c(C(=O)NCc2ccc3c(c2)OCCO3)sc(=O)n1Cc1ccc(C(=O)N(C)C)cc1 | / | / | / | / | . | /
